Test results published in publication PMC12864922, “TDP-43 directly inhibits mRNA accumulation in neurites through modulation of mRNA stability”.
The full ranking holds about 9,900 sequences; the median of “r (bound/input frequency ratio)” is about 0.7, and the highest 2% start at about 6.5. Only a selection was taken, and the highest values are over-represented in it overall.

B1: ENSMUSG00000058297.292|Spock2|89:94 (ssRNA)
RNA: GGGAGUUCUACAGUCCGACGAUCGCUUCGAUAUCCGCAUGCUAAGAGAGAAAGAGAGAGAGAAUGAGAGAGAAUGAGAGAGAGAAUACCCGAGGGCCACCCUGAUGCCCAGGAAGAGUGAGGGCAGCCCCCACACACGUGGAAGAGGCUGGGCAGCUAGCUACUGGGGACCUUGUGCUGAGGCUUCCAGGACAAAGCCCCAGUCUGGCUCUCCCCCAGCCUCUCAGGGGCACUGGCUGGUCACAUCCACUGAGUAUUGAUCGGUUGGACUUUAGGGAAGAGCCUCCUCCUUCCCAUUCCUUUCCUCUUGCGGUCGCACUAGUGUGGAAUUCUCGGGUGUCAAGG
B2: ENSMUSG00000058297.291|Spock2|95:100 (ssRNA)
RNA: GGGAGUUCUACAGUCCGACGAUCGCUUCGAUAUCCGCAUGCUAAGAGAGAGAGAGAAAGAGAGAGAGAAUGAGAGAGAAUGAGAGAGAGAAUACCCGAGGGCCACCCUGAUGCCCAGGAAGAGUGAGGGCAGCCCCCACACACGUGGAAGAGGCUGGGCAGCUAGCUACUGGGGACCUUGUGCUGAGGCUUCCAGGACAAAGCCCCAGUCUGGCUCUCCCCCAGCCUCUCAGGGGCACUGGCUGGUCACAUCCACUGAGUAUUGAUCGGUUGGACUUUAGGGAAGAGCCUCCUCCUUCCCAUUCUCUUGCGGUCGCACUAGUGUGGAAUUCUCGGGUGUCAAGG
B3: ENSMUSG00000058297.294|Spock2|77:82 (ssRNA)
RNA: GGGAGUUCUACAGUCCGACGAUCGCUUCGAUAUCCGCAUGCUAAGAGAGAAUGAGAGAGAAUGAGAGAGAGAAUACCCGAGGGCCACCCUGAUGCCCAGGAAGAGUGAGGGCAGCCCCCACACACGUGGAAGAGGCUGGGCAGCUAGCUACUGGGGACCUUGUGCUGAGGCUUCCAGGACAAAGCCCCAGUCUGGCUCUCCCCCAGCCUCUCAGGGGCACUGGCUGGUCACAUCCACUGAGUAUUGAUCGGUUGGACUUUAGGGAAGAGCCUCCUCCUUCCCAUUCCUUUCUGCCACCCUGGACUCUUGCGGUCGCACUAGUGUGGAAUUCUCGGGUGUCAAGG
B4: ENSMUSG00000061578.830|Ksr2|59:63;101:105;176:180 (ssRNA)
RNA: GGGAGUUCUACAGUCCGACGAUCGCUUCGAUAUCCGCAUGCUAAUAGAAACAGCAUUCUGGCUCACAGUUUCAAAGGGCUCAGUCCAUAGCUGCCUGACUCACACAUUCUAGGCCUUUCUUGAGGCAAGUGUUCAUCAUGAUACACACAGGGUGAGGAGGAGUUUCUUCAUGGCAAACAGGAAGCAAAGAGCAAUACAGGAAAAGGUCAGGGGUGAGAACACACAUUGCCACUUCCUCCAGCUAGGACCUUUGAGCAUCACAUUGUGAAGCCAUCCAGGGACUUGGGGGUUAGGUCAGAGGUACUCUUGCGGUCGCACUAGUGUGGAAUUCUCGGGUGUCAAGG
B5: ENSMUSG00000032194.214|Kank2 (ssRNA)
RNA: GGGAGUUCUACAGUCCGACGAUCGCUUCGAUAUCCGCAUGCUAUUGUUGUUGUUUCUUUGUUUCUUUUCUUCAUAAAGAAGAAAAAGGAAACAACUUCUAGAUGUGCCUUGCGAUAGGGAGGACUUUGUCCUCUCAAGUCUCCCUGUCGUAUCCAGAUCACAGCUGAACCCACUGGGCCUUGGCGCCAAACCUCAGCAGGGCAGCAUUGAGACUCAUGGACUAAAGGAAAGUGUUCACUCUUCUAGACAAGUGGGUCUCUUGGUUUGAUGGAGUCUUACUCCGCUUGAGUUUUGUAGAAGGGGCUCUUGCGGUCGCACUAGUGUGGAAUUCUCGGGUGUCAAGG
B6: ENSMUSG00000029636.67|Wasf3|73:79;237:241 (ssRNA)
RNA: GGGAGUUCUACAGUCCGACGAUCGCUUCGAUAUCCGCAUGCUACCAUCCUGAUUUGGUGGGCUUGCCACGUAUCUGCGCAGCUGCCCCACGUCAGCUCUCUGCAAGAUCACUGGCACACACACUCAGUGAUGUCUUCCAACCAGUGGGUGAUACGUUUUCCUGUUUCUUCCCUUUGCAAAUUGAAUUCCAGGUAGAUAUGGUUGUAGAGGGGAAAGUUUAACAAAUCAGAAUGAAAUGUUUGUCUGUUUGCACACUGGGCCUGGUGGCCUCCAAGGAAAACACAACGAUCGUUUGCUUUCUCUCUCUUGCGGUCGCACUAGUGUGGAAUUCUCGGGUGUCAAGG
B7: ENSMUSG00000061578.1419|Ksr2|3:7;229:233 (ssRNA)
RNA: GGGAGUUCUACAGUCCGACGAUCGCUUCGAUAUCCGCAUGCUAAUCAUACAUCUUGAUUCUCCAUUUUCCUUCUGGACCACAUGUCUCUUCCUUUUCCUUUUUAGAUCUGUCUUGCUCUCUGUCUCUCUCACUCAUUGCCAACAUGUUGCUGGGAAAGAAUAUUUGAUUUAGAUGCCAAUCAGGAAGGCAAGUAGGAUGGAUGGAUGAGUGAGUGGAUAGGUAGGUAUAUAAAUGGAUGGAUGGGUGAUGGAUGGGUAAAUGAAUGGAUAGCAUACUGAAUGAAUGGAUGAUGGAUGAAUGGACUCUUGCGGUCGCACUAGUGUGGAAUUCUCGGGUGUCAAGG
B8: ENSMUSG00000029636.444|Wasf3 (ssRNA)
RNA: GGGAGUUCUACAGUCCGACGAUCGCUUCGAUAUCCGCAUGCUAGGAUUCAUGAUGGAUGGAUGGAUGGAUGGAUGGAUGGAUGGAUGGAUGAGUGGAUGGAUAAUAGGUUGAUGGGUGGAUAGGUAGAUGAGUGAAUAGAUAGAUAUAGAUCAGUGGGAGGAUUGGAAAGUAGGUGAAUGAAUGGAUGGCAGAUAGAUGGAUCAAUUACAGAUGGAUGGAUGCAUGGAAUAGAUAGGUGGAUGGGUGGUGGCUAGAAGGUGCCUGAGUCUGCACAUCACUGCACUGAGAAGGCAAAUGAGUACCUCUUGCGGUCGCACUAGUGUGGAAUUCUCGGGUGUCAAGG
B9: ENSMUSG00000029636.443|Wasf3 (ssRNA)
RNA: GGGAGUUCUACAGUCCGACGAUCGCUUCGAUAUCCGCAUGCUAGUGGGUGGAUUCAUGAUGGAUGGAUGGAUGGAUGGAUGGAUGGAUGGAUGGAUGAGUGGAUGGAUAAUAGGUUGAUGGGUGGAUAGGUAGAUGAGUGAAUAGAUAGAUAUAGAUCAGUGGGAGGAUUGGAAAGUAGGUGAAUGAAUGGAUGGCAGAUAGAUGGAUCAAUUACAGAUGGAUGGAUGCAUGGAAUAGAUAGGUGGAUGGGUGGUGGCUAGAAGGUGCCUGAGUCUGCACAUCACUGCACUGAGAAGGCAAAUCUCUUGCGGUCGCACUAGUGUGGAAUUCUCGGGUGUCAAGG

biological target: TDP-43 (Homo sapiens, UniProt Q13148 1-414); experiment: RNA Bind-n-Seq with designed 260-mer pool; 25 mM Tris-HCl, 150 mM KCl, 3 mM MgCl2, BSA (printed 500 mg/mL), 20 units/mL SUPERase IN; pH not stated; 500 nM RNA pool, 1 h, 4 C; TDP-43 5, 50, 500 nM; high values mean tight binding; conditions: protein: recombinant; tags: SBP (GST cleaved off with PreScission; pGEX-GST-SBP)
Summary of the method: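 Binding (R) is the ratio of each oligo's mapped-read-normalized abundance in the bound fraction to its abundance in the input. To obtain it, SBP-tagged recombinant TDP-43 (5, 50 or 500 nM) on streptavidin beads was incubated with 500 nM of an in vitro-transcribed 260-nt 3′ UTR oligo pool for 1 h at 4 °C in 25 mM Tris-HCl, 150 mM KCl, 3 mM MgCl2, BSA and SUPERase IN. The RNA retained after washing was released with biotin, then reverse transcribed, amplified by PCR and sequenced.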

TDP-43, sequence (Q13148 whole entry): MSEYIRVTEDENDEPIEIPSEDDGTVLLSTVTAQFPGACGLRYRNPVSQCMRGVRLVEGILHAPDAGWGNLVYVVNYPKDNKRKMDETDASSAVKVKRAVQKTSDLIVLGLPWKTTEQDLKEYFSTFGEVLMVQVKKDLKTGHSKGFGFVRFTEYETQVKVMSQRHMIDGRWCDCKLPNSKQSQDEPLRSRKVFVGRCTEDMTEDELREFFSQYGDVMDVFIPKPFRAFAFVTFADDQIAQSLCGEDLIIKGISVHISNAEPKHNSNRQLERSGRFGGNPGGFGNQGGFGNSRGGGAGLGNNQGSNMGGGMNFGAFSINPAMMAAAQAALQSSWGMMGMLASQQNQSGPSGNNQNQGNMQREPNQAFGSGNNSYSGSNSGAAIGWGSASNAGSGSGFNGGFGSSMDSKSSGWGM

Row | Binder | binding signal
1 | B1 | 5.57 R (bound/input frequency ratio)
2 | B2 | 8.71 R (bound/input frequency ratio)
3 | B3 | 2.62 R (bound/input frequency ratio)
4 | B4 | 0.325 R (bound/input frequency ratio)
5 | B5 | 0.273 R (bound/input frequency ratio)
6 | B6 | 1.65 R (bound/input frequency ratio)
7 | B7 | 2.26 R (bound/input frequency ratio)
8 | B8 | 4.6 R (bound/input frequency ratio)
9 | B9 | 5.07 R (bound/input frequency ratio)
